TRHR ag: TRH receptor (human) agonism | activation, % at 2 µM | TRHR cells, calcium flux fluo-8, FDSS agonist mode | 0.18% of 360,000 active; note: 0% is about no effect
Target sequence (P34981 whole entry, looked up): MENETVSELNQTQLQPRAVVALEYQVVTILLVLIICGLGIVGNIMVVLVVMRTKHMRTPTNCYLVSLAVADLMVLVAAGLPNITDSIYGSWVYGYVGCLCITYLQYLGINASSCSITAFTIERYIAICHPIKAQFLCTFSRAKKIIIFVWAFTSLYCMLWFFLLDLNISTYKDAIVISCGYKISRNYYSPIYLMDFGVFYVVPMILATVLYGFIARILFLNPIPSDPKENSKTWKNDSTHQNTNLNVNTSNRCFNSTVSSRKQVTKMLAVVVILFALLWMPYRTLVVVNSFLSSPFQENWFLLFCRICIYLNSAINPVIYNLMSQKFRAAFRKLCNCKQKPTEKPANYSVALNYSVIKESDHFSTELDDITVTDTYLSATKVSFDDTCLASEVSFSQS
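Steps: seed TRHR cells overnight; add fluo-8 no-wash Ca dye, RT 30 min–1.5 h; record 10 s baseline; pin-transfer compounds; monitor fluorescence 1 cycle/s for the agonist window. Calcium increases flag candidate agonists.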
D1 antag: blocks dopamine activation of the human D1 receptor; P21728; HEK293 TREx D1 cells, calcium flux, dopamine EC80; hits give low values; activity change, negative = inhibition, % at 10 µM; 3.2% of 360,000 active; in the data active = activity change below about -30%; note: % is set by controls: 0 for no effect and ±100 for the full control effect
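Calcium flux readout: force-coupled, inducible Hek293 Trex D1 line, cells induced overnight at 30 C with tetracycline, dye-loaded 30–90 min at RT. Antagonism scored against EC80 dopamine challenge given 180 s after compound.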
TRHR enhancer: allosterically enhances the human TRH receptor | TRHR cells, fluo-8 calcium fluorescence, EC20 TRH enhancement | enhancement, % at 2 µM | 0.66% of 360,000 active | AID 493056; in the data active = enhancement above about 30%; note: 0% is about no effect
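TRHR-expressing cells loaded with fluo-8 calcium dye were read kinetically (ex 480/em 530) during compound addition, then stimulated with an EC20 of TRH (10 nM final). Enhancement of the Gq-mediated intracellular calcium response was scored.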
D1 PAM: enhances dopamine response at the human D1 receptor; 0.036% of 360,000 active; HEK293 TREx D1 cells, calcium flux, dopamine EC20 potentiation; AID 504651; potentiation, % at 10 µM; P21728; in the data active = potentiation above about 30%; note: 0% is about no effect
D1 ag: activates the human D1 dopamine receptor. HEK293 T-REx D1 cells, calcium flux, agonist mode. AID 504660. activation, % at 2 µM. 1% of 360,000 active. P21728; note: 0% is about no effect
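Agonism was scored from calcium flux recorded over 180 s (1 read/s) after pintool compound addition, following a 10-cycle baseline. Cells were inducible force-coupled HEK293 TREx D1, plated overnight at 30 C and loaded with no-wash calcium dye.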
Numbers without * were called inactive. Sampled rows, rich in hits. Any-hit rate of the full collection: about 4.7%. Cut-off read from the data, not from the text of the source, unless noted: active = activation above about 30%; inactive = the rest.

How did CCc1cccc(NC(=O)CCS(=O)(=O)c2ccc3c(c2)NC(=O)CO3)c1 do in these assays?
TRHR ag: 1; D1 antag: 7; TRHR enhancer: -1; D1 PAM: 0; D1 ag: 1

What do the screens show for `Cc1ccc(-c2cc(-c3c(C)nn(C)c(=O)c3N)[nH]n2)cc1`?
TRHR ag: 1; D1 antag: 27; TRHR enhancer: 4; D1 PAM: 0; D1 ag: 3

What do the screens show for `COC(=O)Nc1nnc(/C=C/c2ccccc2)s1`?
TRHR ag: 0; D1 antag: 2; TRHR enhancer: 1; D1 PAM: 1; D1 ag: 2

What do the screens show for `CC(=O)Nc1cc(C(F)(F)F)ccc1Oc1cccc(Br)c1`?
TRHR ag: -1; D1 antag: -5; TRHR enhancer: 3; D1 PAM: -12; D1 ag: 30*

Results for O=C(Oc1cc(=O)oc2c1c(=O)n1c3c(cccc23)CC1)c1ccccc1 ?
TRHR ag: -1; D1 antag: -38*; TRHR enhancer: -1; D1 PAM: 7; D1 ag: 4

What do the screens show for `COCCNC(=O)c1cc2n(n1)CCCN(Cc1ccc(C)cc1)C2=O`?
TRHR ag: -1; D1 antag: 14; TRHR enhancer: 1; D1 PAM: -1; D1 ag: 0

How did CCCN1CCN(CCCNC(=O)Cn2c(-c3cccs3)cc3cc(Cl)ccc32)CC1 do in these assays?
TRHR ag: 1; D1 antag: -18; TRHR enhancer: 2; D1 PAM: -1; D1 ag: 35*

What do the screens show for `NC(=O)C1CCN(c2nc(C3CC3)nc3c2nnn3Cc2ccccc2)CC1`?
TRHR ag: -1; D1 antag: 22; TRHR enhancer: 30*; D1 PAM: 6; D1 ag: 0

How did Cc1[nH]n(-c2ccccc2)c(=O)c1N=Nc1ccc2c(c1)OCO2 do in these assays?
TRHR ag: -2; D1 antag: -35*; TRHR enhancer: -4; D1 PAM: -9; D1 ag: 1

How did Cc1ccc(CNC(=O)CSc2ncc3c(n2)-c2cc(Cl)ccc2N(C)S3(=O)=O)cc1 do in these assays?
TRHR ag: -1; D1 antag: 29; TRHR enhancer: 8; D1 PAM: 5; D1 ag: 3

How did O=C1N/C(=N\N=C\c2cccs2)SC1Cc1ccc(Cl)c(Cl)c1 (stereo not drawn) do in these assays?
TRHR ag: 1; D1 antag: -43*; TRHR enhancer: -3; D1 PAM: -5; D1 ag: 1

Results for CC(=O)OC1CC(C)N(C(=O)c2ccccc2)c2ccc(C)cc21 (stereo not drawn) ?
TRHR ag: -1; D1 antag: -5; TRHR enhancer: -2; D1 PAM: 0; D1 ag: 2

What do the screens show for `Cc1ccc(C(=O)/C=C/c2ccc(-c3ccc(C)cc3)o2)cc1`?
TRHR ag: 0; D1 antag: 1; TRHR enhancer: -2; D1 PAM: -1; D1 ag: 7

What do the screens show for `Cc1ccccc1OCCCn1c(CCNC(=O)C2CCCCC2)nc2ccccc21`?
TRHR ag: -1; D1 antag: -13; TRHR enhancer: -9; D1 PAM: -3; D1 ag: 11

How did CCOC(=O)c1c(S(=O)(=O)N2CCC(C(=O)NCc3ccc(F)cc3)CC2)c(C)n(C)c1C do in these assays?
TRHR ag: 0; D1 antag: 32; TRHR enhancer: -1; D1 PAM: -3; D1 ag: 1

Results for COc1cccc(-n2cc(C(=O)NCCc3ccc(C)cc3)c3ccccc3c2=O)c1 ?
TRHR ag: 0; D1 antag: -48*; TRHR enhancer: -3; D1 PAM: 4; D1 ag: 0

How did Fc1ccc(CNc2nc(-c3ccc(Cl)cc3)cc(C(F)(F)F)n2)cc1 do in these assays?
TRHR ag: 0; D1 antag: -2; TRHR enhancer: 10; D1 PAM: 2; D1 ag: 26

What do the screens show for `Cc1ccc2c(c1)c(=O)c(S(=O)(=O)c1ccc(C)c(C)c1)cn2CC(=O)Nc1ccccc1`?
TRHR ag: 2; D1 antag: -47*; TRHR enhancer: 10; D1 PAM: -2; D1 ag: 1

How did Cc1ccc(NS(=O)(=O)c2cc(C(=O)N3CCN(CCO)CC3)ccc2C)cc1 do in these assays?
TRHR ag: 0; D1 antag: -24; TRHR enhancer: 10; D1 PAM: 8; D1 ag: -1

How did Cc1sc(NC(=O)c2ccccc2)c(C(c2ccccn2)N2CCN(CCO)CC2)c1C (stereo not drawn) do in these assays?
TRHR ag: 0; D1 antag: -5; TRHR enhancer: 26; D1 PAM: -2; D1 ag: 108*

Results for COc1ccc(-c2nn(-c3ccccc3)cc2C(=O)NCCCn2ccnc2)cc1 ?
TRHR ag: 0; D1 antag: -38*; TRHR enhancer: -5; D1 PAM: -5; D1 ag: 1

Results for O=C(Nc1nc(-c2ccccc2)cs1)c1cccs1 ?
TRHR ag: -1; D1 antag: -21; TRHR enhancer: 3; D1 PAM: -10; D1 ag: 5

How did CCc1cccc(C)c1NC(=O)c1cc(S(=O)(=O)N(Cc2ccc(C(=O)OC)cc2)Cc2ccc(OC)c(OC)c2)ccc1F do in these assays?
TRHR ag: 0; D1 antag: -38*; TRHR enhancer: -9; D1 PAM: 2; D1 ag: 5

How did Cn1c(SCC(=O)N/N=C/C=C\c2ccco2)nc2ccccc21 do in these assays?
TRHR ag: 0; D1 antag: 7; TRHR enhancer: 3; D1 PAM: 10; D1 ag: 0

What do the screens show for `CCN(CC)c1ccc2cc(-c3nc(-c4ccccc4F)no3)c(=O)oc2c1`?
TRHR ag: 65*; D1 antag: -13; TRHR enhancer: 4; D1 PAM: 2; D1 ag: 204*

Results for CCOC(=O)C1=C(CN2CCC(C)CC2)NC(=O)NC1c1ccc(OC(C)C)cc1 (stereo not drawn) ?
TRHR ag: 0; D1 antag: 13; TRHR enhancer: -1; D1 PAM: 3; D1 ag: -1

Results for O=C(O)CNC(=O)/C(=C/c1ccco1)NC(=O)/C=C/c1ccccc1 ?
TRHR ag: 0; D1 antag: -36*; TRHR enhancer: 18; D1 PAM: -8; D1 ag: 270*

How did COc1ccc2c(c1)c1c(c(=O)n(-c3ccc(OC)c(OC)c3)c(=O)n1CC(=O)N1CCCC1)n2C do in these assays?
TRHR ag: -1; D1 antag: 2; TRHR enhancer: 2; D1 PAM: 0; D1 ag: 1

Results for COc1cccc(C(C2C(=O)CC(C)(C)CC2=O)C2C(=O)CC(C)(C)CC2=O)c1 ?
TRHR ag: -1; D1 antag: -1; TRHR enhancer: -3; D1 PAM: 4; D1 ag: 2

What do the screens show for `CC1CCN(CCOc2ccc(OCc3ccccc3)cc2)CC1`?
TRHR ag: 2; D1 antag: -41*; TRHR enhancer: 0; D1 PAM: -7; D1 ag: 33*

Screens as filed in PubChem.
